In the library only some 4.6% were active in any assay of this set; here they are far more common.
PfHsp90 yeast 2: reduces growth (ATP signal) of yeast expressing P. falciparum Hsp90 | S. cerevisiae expressing PfHsp90, BacTiter-Glo ATP, 48 h; yeast lacking PDR1 and PDR3 efflux regulators | inhibition, % at 9.4 µM | actives 0.32% (n = 310,000) | AID 504621;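 active means every replicate shows inhibition above about 80%, whatever the replicate mean, limit read from the data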;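 further: 0% = DMSO neutral controls and 100% = 20 µM radicicol positive controls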
tim10-1 inh: inhibits growth of tim10-1 mutant yeast; actives 2.2% (n = 330,000); inhibition, % at 20 µM; S. cerevisiae tim10-1 ts strain growth, BacTiter-Glo, 24 h; AID 463190;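 active means inhibition of at least 40%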;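 further: mutant grown at 25 °C; 0% = DMSO wells with yeast and 100% = wells holding no yeast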
NALP3 yeast inh: NALP3 inhibition in yeast | AID 2825 | actives 0.39% (n = 330,000) | inhibition, % at 10 µM | Yeast reconstituted NLRP3/ASC/caspase-1, beta-gal luminescence, 24 h;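 active means inhibition of 50% or more; inactive means inhibition below 50%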;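 further: plate controls were induced DMSO wells for no effect and uninduced yeast grown without galactose for full effect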
tim23-1 inh: growth inhibitors of tim23-1 mutant yeast; inhibition, % at 20 µM; actives 1.3% (n = 330,000); S. cerevisiae tim23-1 growth, BacTiter-Glo luminescence, 24 h;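 active means growth inhibition of the mutant yeast at or above 50%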;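 further: temperature-sensitive mutant grown at 25 °C; plate controls were DMSO-treated mutant yeast for no effect and medium wells lacking yeast for full effect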
SKKanGAS inh: SKKanGAS growth inhibition. S. pyogenes SKKanGAS, kanamycin growth, BacTiter-Glo, 6 h. inhibition, % at 7.5 µM. actives 1.3% (n = 300,000). AID 1662;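 active means mean replicate score, as percent of positive control median, at least 50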;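 further: strain carries kanamycin resistance gene driven by streptokinase promoter and grows in 40 µg/ml kanamycin; loss of luminescence reflects streptokinase promoter inhibition or plain growth inhibition; 0% = median of DMSO wells and 100% = positive control at its reference dose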
TIM10 inh: growth inhibitors of TIM10 yeast strain. inhibition, % at 10 µM. AID 463195. S. cerevisiae TIM10 strain growth, BacTiter-Glo luminescence, 24 h. actives 1.4% (n = 330,000);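 active means inhibition of 40% or more at the single tested concentration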;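 further: wild-type TIM10 isogenic control strain grown at permissive 25 °C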
tim10-1 confirm: tim10-1 yeast growth inhibition, confirmed; shares compounds with tim10-1 inh; S. cerevisiae tim10-1 ts strain growth, BacTiter-Glo, 24 h; inhibition, % at 20 µM; actives 56% (n = 7,400); AID 463213;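 active means inhibition of yeast growth at or above a set limit in either of two repeat tests at 20 µM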;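 further: tim10-1 mutant grown at permissive 25 °C to find synthetic lethal compounds; 0% = DMSO yeast wells and 100% = medium wells without yeast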
Active calls of the source: *.

Screening COc1ccc(OCC(=O)c2c[nH]c3ccccc23)cc1 returned PfHsp90 yeast 2 -3.9, tim10-1 inh -1.8, NALP3 yeast inh 11.7, tim23-1 inh 14.4, SKKanGAS inh -6.4 and TIM10 inh -21.1.
Screening COc1ccc(C(C(=O)NC2CCCC2)N(CC2CCCO2)C(=O)Cc2cccs2)cc1OC (stereo not drawn) returned PfHsp90 yeast 2 -2.2, tim10-1 inh 16.1, NALP3 yeast inh 7.5, tim23-1 inh 4.3, SKKanGAS inh -9.2 and TIM10 inh 18.8.
Screening Cc1cc(C(=O)COc2cccnc2[N+](=O)[O-])c(C)n1Cc1cccs1 returned PfHsp90 yeast 2 -7.7, tim10-1 inh 10.5, NALP3 yeast inh 13.4, tim23-1 inh -14.1, SKKanGAS inh -3.8 and TIM10 inh -0.1.
For Clc1cccc(CN2CCc3c([nH]c4ccccc34)C2)c1 the results were PfHsp90 yeast 2 -9.0, tim10-1 inh 45.2*, NALP3 yeast inh 8.1, tim23-1 inh 25.1, SKKanGAS inh -1.7, TIM10 inh 34.6 and tim10-1 confirm 43.8*.
Screening CC(=O)c1ccc(S(=O)(=O)N2CCN(C(=O)c3ccc(-n4nc(C)c(Cl)c4C)cc3)CC2)cc1 returned PfHsp90 yeast 2 -22.7, tim10-1 inh 40.9*, NALP3 yeast inh 26.7, tim23-1 inh 20.2, TIM10 inh 12.9 and tim10-1 confirm 19.1.
For COc1ccc(-c2csc(CCn3nc(C)cc3C)n2)cc1 the results were PfHsp90 yeast 2 -17.1, tim10-1 inh 40.7*, NALP3 yeast inh 3.9, tim23-1 inh 26.8, SKKanGAS inh -1.5, TIM10 inh 24.8 and tim10-1 confirm 34.9*.
`Fc1ccc(-c2ccnc3nc(N4CCN(c5ccccc5)CC4)nn23)cc1` gave PfHsp90 yeast 2 -0.7, tim10-1 inh 32.6, NALP3 yeast inh 3.6, tim23-1 inh 41.5, SKKanGAS inh -2.3 and TIM10 inh 23.4.
`COc1ccc(NC(=O)c2ccccc2NC(=O)CSc2ccc(Cl)cc2)cc1` gave PfHsp90 yeast 2 5.4, tim10-1 inh 0.1, NALP3 yeast inh -7.0, tim23-1 inh 2.2, SKKanGAS inh -6.9 and TIM10 inh 9.8.
`NC(=O)C1CCCN1S(=O)(=O)c1ccc2ccccc2c1` (stereo not drawn) gave PfHsp90 yeast 2 -10.2, tim10-1 inh -13.7, NALP3 yeast inh 5.9, tim23-1 inh -8.4, SKKanGAS inh -11.6 and TIM10 inh -3.4.
For CN(C)C(=C(C#N)C#N)N1CCN(c2ccc(Cl)c(Cl)c2)CC1 the results were PfHsp90 yeast 2 -13.4, tim10-1 inh 41.9*, NALP3 yeast inh -15.3, tim23-1 inh 26.6, SKKanGAS inh 1.1, TIM10 inh 7.8 and tim10-1 confirm 10.4.
`CCCC(C)C(=O)Nc1nc(C)c(-c2csc(Nc3ccc(Cl)cc3)n2)s1` (stereo not drawn) gave PfHsp90 yeast 2 -10.1, tim10-1 inh 43.7*, NALP3 yeast inh -3.8, tim23-1 inh 39.3, SKKanGAS inh 7.4, TIM10 inh 30.0 and tim10-1 confirm 19.2.
`CCOC(=O)c1c(C)oc2c1c(C=NCCO)c(O)c1ccccc12` gave PfHsp90 yeast 2 -16.0 and SKKanGAS inh 28.1.
Screening O=C(Cn1cncn1)N/N=C/c1cc([N+](=O)[O-])ccc1O returned PfHsp90 yeast 2 -4.5, tim10-1 inh -4.4, NALP3 yeast inh 20.9, tim23-1 inh 12.2, SKKanGAS inh 3.4 and TIM10 inh 3.0.
CCOc1cc(S(=O)(=O)Nc2ccc(CC)cc2)ccc1Cl was read as tim10-1 inh 59.2*, NALP3 yeast inh 20.7, tim23-1 inh 45.8, SKKanGAS inh 1.6, TIM10 inh 33.4 and tim10-1 confirm 25.1.
`COc1ccc(-c2cc(C(F)(F)F)nc(S(=O)(=O)CCC(=O)N3CCOCC3)n2)cc1` gave PfHsp90 yeast 2 0.7, tim10-1 inh 47.8*, NALP3 yeast inh 15.5, tim23-1 inh 16.8, SKKanGAS inh 8.1, TIM10 inh 32.1 and tim10-1 confirm 29.6.
Screening CCOc1ccc(N2C(=O)CC(N3CCN(c4ccc(Cl)cc4)CC3)C2=O)cc1 (stereo not drawn) returned PfHsp90 yeast 2 19.3, tim10-1 inh 44.6*, NALP3 yeast inh 17.0, tim23-1 inh 16.4, SKKanGAS inh 2.4, TIM10 inh 2.3 and tim10-1 confirm 24.1.
